# Test results taken from PubChem BioAssay (Tox21).
# Records with an inconclusive call do not appear. Where a call stands in place of a potency, no number is given. Active and inactive are the calls of the source. Calls come from the whole dose curve; as a rule, active = well fitted cell-killing curve with a large enough effect in the repeat runs; inconclusive = weak or mixed curves, or effect the other way; inactive = flat fitted curve, though single readings scatter.
# Test: qHTS assay to identify small molecule antagonists of the androgen receptor (AR) signaling pathway using the MDA cell line in the presence of 0.5 nM R1881 - cell viability counter screen (AID 1259242); note: nearly all actives have a fitted effect of over 45% in size
# Conditions: MDA-kb2 viability, CellTiter-Fluor protease fluorescence, 16 h; series mostly up to 92.4 µM
# Source text: U.S. Tox21 Program National Center for Advancing Translational Sciences [NCATS] NIH Chemical Genomics Center [NCGC] U.S. Environmental Protection Agency [EPA] National Institutes of Environmental Health Sciences [NIEHS] National Toxicology Program [NTP] U.S. Food and Drug Administration [FDA] Tox21 Assay Overview: Androgen receptor (AR) is an important member of the nuclear receptor family. Its signaling plays a critical role in AR-dependent prostate cancer and other androgen related diseases. Considerable attention has been given in the past decades to develop methods to study and screen for the environmental chemicals that have the potential to interfere with metabolic homeostasis, reproduction, developmental and behavioral functions. Therefore AR binding assay for screening androgen antagonists can be used to identify potential endocrine disruptors. MDA-kb2 cells (from ATCC, deposited by Wilson et al.) were used to screen for AR inhibitors against Tox21 compound libraries. These cells are human breast carcinoma cells that were stably transfected with a luciferase reporter gene under control of the MMTV promoter that contains response elements for both androgen receptor (AR) and glucocorticoid receptor (GR). The current screening for identification of AR inhibitors against Tox21 libraries used lower concentration of (0.5 nM) R1881 as a stimulator. The cytotoxicity of the Tox21 compound libraries against MDA-kb2 cell line was tested by measuring live-cell protease activity using CellTiter-Fluor assay in the same wells.
# Tox21 Assay Protocol Summary: MDA-kb2 cells (cells cultured without CO2) were dispensed at 3,000 cells/well in 4 uL of culture medium into white wall/solid-bottom 1536-well plates (Corning Life Sciences, Corning, NY) using a Multidrop Combi (ThermoFisher Scientific, Waltham, MA) dispenser. After the assay plates were incubated at a 37C and 0% CO2 for 5 hr, 23 nL of compounds dissolved in DMSO, positive controls or DMSO only was transferred to the assay plate by a Pintool station (Kalypsys, San Diego, CA). The transfer of compounds was followed by the addition of 1 uL of 0.5 nM (final concentration) agonist (R1881)/culture medium using a Flying Reagent Dispenser (FRD, Aurora Discovery, San Diego, CA). The plates were incubated at 37C and 0% CO2 for 16 hr. For cytotoxicity assay, 1 uL of CellTiter-Fluor reagent (Promega Corporation, Madison, WI) was added to each well using the FRD and after 30 min incubation at 37C and 0% CO2, The fluorescence intensity was measured using ViewLux plate reader (PerkinElmer, Shelton, CT).
row,Compound,Potency
1,C=CCS(=O)(=O)O,inactive
2,Nc1c[n+](N2CCOCC2)no1,inactive
3,NC(=O)c1cn(Cc2c(F)cccc2F)nn1,inactive
4,CN(C)CCCNCCCN(C)C,inactive
5,O=C(O)CCCc1ccccc1,inactive
6,CCCCCCCCCCCC,inactive
7,C=C[Si](OC(=C)C)(OC(=C)C)OC(=C)C,inactive
8,Cc1sccc1Br,inactive
9,CC(C)CCCC(C)N (stereo not given),inactive
10,NS(=O)(=O)c1ccccc1Cl,inactive
11,CC(=O)N(CC(O)CO)c1c(I)c(C(=O)NCCO)c(I)c(C(=O)NCC(O)CO)c1I (stereo not given),inactive
12,O=C1CCCC(=O)C1,inactive
13,COC(C)(C)CCCC(C)CC=O (stereo not given),inactive
14,O=c1cc(CO)occ1O,inactive
15,ClC(Cl)(Br)Br,inactive
16,COCCCOCCCOC,inactive
17,COC(=O)[C@@H](N)Cc1ccc(O)c(O)c1,inactive
18,CCC=O,inactive
19,CC(C)=CCCC(C)CC(=O)O (stereo not given),inactive
20,N=C(N)c1ccc2cc(OC(=O)c3ccc(N=C(N)N)cc3)ccc2c1,inactive

row,Compound,Potency
1,COc1nc(N)nc2c1ncn2[C@@H]1O[C@H](CO)[C@@H](O)[C@@H]1O,inactive
2,CCOC(=O)c1ccc(C)cc1,inactive
3,CC(C)NC(=O)NC(C)C,inactive
4,O=Cc1cccc([N+](=O)[O-])c1,inactive
5,Cc1ccc(Cl)cc1Cl,inactive
6,Cc1cc(O)cc2c1O[C@](C)(CCC[C@H](C)CCC[C@H](C)CCCC(C)C)CC2,inactive
7,N=c1nc(N2CCCCC2)cc(N)n1O,inactive
8,FC(F)OC(Cl)C(F)(F)F (stereo not given),inactive
9,CC(=O)OC/C=C(\C)CC/C=C(\C)CCC=C(C)C,inactive
10,O=c1[nH]c(=O)n([C@H]2C[C@H](O)[C@@H](CO)O2)cc1I,inactive
11,COc1c(N2C[C@@H]3CCCN[C@@H]3C2)c(F)cc2c(=O)c(C(=O)O)cn(C3CC3)c12,inactive
12,CC(=O)CC(C)C,inactive
13,O=C1NC(=O)[C@@]2(CCOc3ccc(F)cc32)N1,inactive
14,CC(C)NCCCC1(C(N)=O)c2ccccc2-c2ccccc21,inactive
15,CC(=O)OCC(=O)[C@@]1(O)CC[C@H]2[C@@H]3CCC4=CC(=O)CC[C@]4(C)[C@H]3C(=O)C[C@@]21C,inactive
16,CCC(C)C1CCCCC1=O (stereo not given),inactive
17,CCOC(=O)Nc1ccc(NCc2ccc(F)cc2)nc1N,inactive
18,Nc1ccccc1S(=O)(=O)O,inactive
19,NCCc1cnc[nH]1,inactive
20,COC(=O)c1cc(C(=O)OC)cc(S(=O)(=O)O)c1,inactive
